# TSHR antagonist = human thyrotropin receptor antagonism; P16473; TSHR-expressing cells, TSH-stimulated cAMP HTRF, 2 h; active compounds read low; activity change, negative = inhibition, % at 11.5 µM; 0.2% of 330,000 active;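 active = activity change below a set negative limit, meaning inhibition stronger than a set level, cut at about -70% in these data; inconclusive = activity change between two set negative limits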; also: % is scaled to controls: 0 for no effect and ±100 for the full control effect
#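 Freshly harvested TSHR cells receive pin-tooled compound, then EC80 TSH at 4nM final. After 2 hours at 37 deg C, antibody in lysis buffer and cAMP-d2 are added; 30 minutes at ambient temperature precede the HTRF read.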
# RXFP1 agonist = agonists of human relaxin receptor RXFP1 | Potency, µM (series often up to 57.5 µM), without a hit: at the top dose activation, hits mostly activators | 0.3% of 370,000 active | HEK293T-RXFP1 cAMP TR-FRET, 30 min; response scale: percent of porcine relaxin response, buffer zero | Q9HBX9; also: potency is read from the fitted curve at half-maximal effect; % is scaled to controls: 0 for no effect and ±100 for the full control effect; nearly all actives have a fitted effect of over 60% in size
# Target sequence (Q9HBX9 whole entry, looked up): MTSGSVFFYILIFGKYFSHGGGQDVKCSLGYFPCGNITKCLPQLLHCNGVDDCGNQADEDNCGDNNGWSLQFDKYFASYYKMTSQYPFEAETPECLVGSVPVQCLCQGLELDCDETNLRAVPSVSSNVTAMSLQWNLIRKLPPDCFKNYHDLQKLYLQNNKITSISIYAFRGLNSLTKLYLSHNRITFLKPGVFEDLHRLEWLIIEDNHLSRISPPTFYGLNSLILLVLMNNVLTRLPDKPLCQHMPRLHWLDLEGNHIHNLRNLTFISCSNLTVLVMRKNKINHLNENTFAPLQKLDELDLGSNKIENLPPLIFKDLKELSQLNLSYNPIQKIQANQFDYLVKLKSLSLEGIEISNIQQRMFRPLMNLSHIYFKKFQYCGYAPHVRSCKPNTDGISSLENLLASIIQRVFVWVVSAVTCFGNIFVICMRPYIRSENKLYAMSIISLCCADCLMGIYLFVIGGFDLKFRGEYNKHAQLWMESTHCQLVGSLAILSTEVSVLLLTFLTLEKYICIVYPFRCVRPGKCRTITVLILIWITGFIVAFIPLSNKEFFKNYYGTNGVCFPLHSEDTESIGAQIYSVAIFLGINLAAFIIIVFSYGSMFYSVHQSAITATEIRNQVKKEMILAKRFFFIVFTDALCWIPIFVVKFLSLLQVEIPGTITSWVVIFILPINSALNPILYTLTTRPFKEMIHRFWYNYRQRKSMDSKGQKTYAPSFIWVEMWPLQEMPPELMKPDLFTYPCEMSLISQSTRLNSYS
#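 cAMP rise read by TR-FRET after 30 min, 37C compound exposure (up to 58 uM) in RXFP1-transfected HEK293 cells with Ro 20174 present. EC50 from Hill-equation fits, with 29 nM porcine relaxin as 100% and buffer as basal.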
# NPSR antagonist = antagonists of human neuropeptide S receptor cAMP signaling; CHO-NPSR cells, cAMP TR-FRET, antagonist mode; 1% of 220,000 active; Q6W5P4; Potency, µM (series often up to 38.3 µM), without a hit: top-dose activity change, negative = inhibition, actives largely listed as inhibitors; also: potency is read from the fitted curve at half-maximal effect; % is scaled to controls: 0 for no effect and ±100 for the full control effect; nearly all actives have a fitted effect of over 50% in size
# RXFP1 antagonist = RXFP1 (human) relaxin receptor antagonism; 0.59% of 350,000 active; HEK293-RXFP1, relaxin-stimulated cAMP HTRF, 30 min; active compounds read low; activity change, negative = inhibition, % at 57.5 µM;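 active = activity change of -60% or lower, but not beyond a set lower limit; inconclusive = change between -60% and -40%, or beyond the set limit; inactive = change above -40%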; also: % is scaled to controls: 0 for no effect and ±100 for the full control effect
# GLP1R cytotox = cytotoxic in the GLP-1 receptor inverse agonist counter-screen | Potency, µM (titrated, usually from 38.3 µM), for the others: top-dose activity change, negative = inhibition, actives largely listed as inhibitors | 0.13% of 410,000 active | HEK293 cAMP-luciferase reporter cells, luminescence, 24 h;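 also: loss of luciferase light is scored as toxicity; potency is read from the fitted curve at half-maximal effect; % is scaled to controls: 0 for no effect and ±100 for the full control effect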
#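 1536-well qHTS counterscreen of the MLSMR; 200 cells/uL, 12 h pre-incubation, 23 nL cpd, 24 h at 37 deg C 5% CO2, luciferase detection reagent, 12 min RT, luminescence. Inhibition = undesired.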
# PTHR1 ag = activates the human parathyroid hormone receptor PTHR1 | Q03431 | HEK293 GP2 PTHR1 cells, GloSensor cAMP luminescence, 1 h | Potency, µM (top dose mostly 115 µM), for inactives: at the top dose activation, usual class: activators | 0.075% of 410,000 active | AID 743266; also: potency is read from the fitted curve at half-maximal effect; nearly all actives have a fitted effect of over 55% in size
#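 HEK-293-derived GP2 cells expressing PTHR1 and a GloSensor cAMP reporter, 3,000/well, plated overnight, given luciferin plus IBMX (each 0.5 mM as added) for 1 h at 37 °C, then compound for 1 h at 37 °C. Luminescence was read after 15 min at room temperature.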
# Starred values were filed as active, the others as inactive; i = inactive; ? = inconclusive; nt = no result shown; [ ] = dose if it differs, or a comment. Shown is part of a subset that was picked to be rich in hits. Unless noted, calls follow the shape of the dose curve; as a rule, active = well fitted curve in the direction sought with a large enough effect; inconclusive = small, poorly fitted or top-dose-only effect, or another doubt; inactive = no such curve, though single readings can be large; an effect the other way counts as inactive or inconclusive.
SMILES,TSHR antagonist,RXFP1 agonist,NPSR antagonist,RXFP1 antagonist,GLP1R cytotox,PTHR1 ag
N=C(N)c1ccc(OCCCCCOc2ccc(C(=N)N)cc2)cc1 (tested in a mixture with another compound),-15,nt,-8%[46.1 µM],nt,nt,nt
O=C(N/N=C/c1ccc(O)c(Br)c1)c1cc2c(ccc3ccccc32)o1,-4,0%,nt,-3,-8%,13%
CCc1ccc(CN2CCc3nc(N4CCN(c5ccccc5F)CC4)ncc3C2)cc1,nt,4%,nt,-25,1%,-43%
COc1ccccc1C(=O)Nc1ccc2c(c1)nc(CCNC(=O)c1ccccc1)n2C,-3,3%,14%,3,10µM*,-13%
CC(=O)Nc1ccc(CN2CCC(N3CCC(C(=O)NC4CC4)CC3)CC2)cc1,nt,nt,nt,2,-16%,i
O=C(/C=C/c1cccc(Cl)c1)c1nc2ccccc2[nH]1,-4,1%,-23%[46.1 µM],-82*,?,-38%
COc1ccc(CNC(=S)N/N=C(\C)c2ccc(OC)cc2)cc1,-6,0%,-27%,-6,?,-7%
Cc1cccc(CN2C(=O)c3ccccc3Sc3ccc(C(=O)N4CCCC4)cc32)c1,nt,3%,nt,-112*,-40%,-84%
CCCNC(=O)c1cc2n(n1)CCCN(Cc1ccc(F)cc1)C2=O,nt,1%,nt,-13,-6%,i
CCCCn1c(/C=C/c2ccco2)nc2ccccc21,17,0%,-23%[46.1 µM],2,-1%,i
CC(C)C1Cc2c(sc3[nH]c(=S)n(Cc4ccccc4)c(=O)c23)CO1 (stereo not drawn),-5,0%,10µM*,-19,-8%,i
CCc1ccc(NC(=O)c2nc(S(=O)(=O)Cc3ccccc3)ncc2Cl)cc1,-74*,0%,nt,nt,nt,nt
Cc1cc(C)cc(C(=O)NC(CC(N)=O)c2ccc(NCCN3CCCC3)c([N+](=O)[O-])c2)c1 (stereo not drawn),-89*,-2%,nt,nt,6%,4%
CS(=O)(=O)c1ccc(S(=O)CC(=O)OCc2ccccc2)c([N+](=O)[O-])c1 (stereo not drawn),12,1%,?,-108*,?,-33%
Cc1nn(Cc2nc(-c3cccs3)no2)c(C)c1Br,-72*,1%,-13%[46.1 µM],-17,-9%,-70%
CC(C)(C)c1ccc(-c2nc(SCC(=O)Nc3ccccc3F)n3[nH]c(=O)cc3n2)cc1,nt,2%,nt,-64*,-4%,i
O=[N+]([O-])c1ccc(NC(=S)NCCc2ccc(Cl)cc2)cc1,-75*,0%,?,nt,?,-37%
O=C(Cn1nc(C(=O)O)c2ccccc2c1=O)Nc1cccc(S(=O)(=O)N2CCCCC2)c1,-17,nt,nt,-10,16%,-30%
COc1ccc(-c2cc3c(=O)n(CC(=O)Nc4ccc(Cl)cc4)nc(C)n3n2)cc1,6,1%,nt,2,3%,-2%
Cc1cc2cc(CCNC(=O)c3ccc(S(=O)(=O)N4CCCC4)cc3)c(=O)[nH]c2cc1C,-77*,0%,nt,-31,-23%,-34%
O=C(NCc1nnc2c(C(F)(F)F)cc(Cl)cn12)c1ccc(Br)o1,3,?,nt,20,7%,i
Cc1ccc(Cc2c(C(C)(C)C)nc3ccc(Br)cn23)cc1,nt,nt,nt,nt,-8%,-47%
COc1ccc2c(c1)c(CC(=O)Nc1ccc(C(C)=O)cc1)c(C)n2C(=O)c1ccc(Cl)cc1,-2,5%,-58%,3,1%,-6%
Cc1ccc(NC(=S)N=Nc2c(O)n(C)c3ccc(S(=O)(=O)N4CCOCC4)cc23)cc1,-7,-2%,-11%,-9,0.63µM*,-12%
CC(C)C(C(=O)NCc1ccccc1)N1CCN(c2ccccc2F)CC1 (stereo not drawn),nt,nt,nt,nt,3%,-8%
SMILES,TSHR antagonist,RXFP1 agonist,NPSR antagonist,RXFP1 antagonist,GLP1R cytotox,PTHR1 ag
Cc1c(CCOC(=O)CC23CC4CC(CC(C4)C2)C3)sc[n+]1CC(=O)c1ccc(Br)cc1,nt,4%,10µM*,-15,-4%,-10%
O=C(COc1ccc2c(c1)oc(=O)c1ccccc12)NCCN1CCOCC1,8,0%,nt,-14,4%,i
COc1ccc([N+](=O)[O-])cc1N(CC(O)CN1CCCC1)S(=O)(=O)c1ccc(C)cc1 (stereo not drawn),-2,-1%,-13%,-66*,-7%,i
COC(=O)C1(C(=O)OC)c2ncccc2N(S(=O)(=O)c2ccc(C)cc2)C1CC(=O)c1ccccc1 (stereo not drawn),nt,nt,nt,nt,1%,-16%
Cc1ccc(CN(Cc2ccco2)C(=O)COc2ccc(C)c(C)c2)cc1,nt,0%,nt,nt,8%,-49%
COc1ccc(CCCNC(=O)C2Cc3c(-c4cccc(NC(C)=O)c4)ccnc3O2)cc1 (stereo not drawn),nt,nt,nt,nt,?,-94%
Cc1ccc(Sc2c([N+](=O)[O-])c(=O)n(C)c3ccccc23)cc1,-73*,4%,nt,-18,-6%,-50%
CC1(C)c2ssc(=S)c2-c2ccccc2N1C(=O)c1ccco1,-74*,0%,-28%[46.1 µM],-2,-31%,-2%[57.5 µM]
Cc1ccccc1NC(=O)c1sc2nc3n(c(=O)c2c1C)CCC3,nt,-4%,nt,-16,-9%,-14%
CCOc1cc(-c2ccc(OC(=O)c3ccc(C)cc3)c(OC)c2)cc(=O)c2c(C)oc(C)c12,nt,1%,nt,-64*,-8%,-89%
COc1cccc(-n2c(-c3ccc(C)cc3)cc3c2CC(C)(C)CC3=O)c1,nt,-3%,nt,-3,2%,-15%
COc1ccc(C2Nc3ccc4ccccc4c3-c3c2c(=O)oc2ccccc32)cc1 (stereo not drawn),14,-1%,7.9µM*,nt,nt,nt
Cn1c(=O)c(C(=O)c2ccccc2)nc2ccccc21,7,2%,-1%[46.1 µM],-9,-3%,i
Cc1ccc(S(=O)(=O)/N=C(/Nc2ccccc2C)c2ccccc2)cc1,-8,nt,nt,9,8%,-26%
O=C(NC1CCCCC1)c1cc(-c2ccc(O)cc2)on1,-3,3%,nt,-22,-1%,-5%
CC(=O)SCC(CC(=O)c1ccc(C)cc1)C(=O)O (stereo not drawn),nt,nt,nt,-26,nt,nt
CN1CCOc2ccc(S(=O)(=O)N3CCN(S(=O)(=O)c4c(F)cccc4F)CC3)cc21,-4,4%,nt,nt,nt,nt
CN(C)c1ccc(C(C#N)c2ccccc2)nn1 (stereo not drawn),-4,-3%,4%,-69*,-11%,i
CS(=O)(=O)c1ccc(-c2csc(N3CCC(C(N)=O)CC3)n2)cc1,26,nt,nt,nt,nt,nt
O=[N+]([O-])c1ccc(N/N=C/c2cccc(O)c2O)c(S(=O)(=O)N2CCOCC2)c1,-9,0%,-23%,-1,?,-29%

# Compound activity deposited in PubChem by National Center for Advancing Translational Sciences (NCATS).
